Y pestis TopoI – Y. pestis Topo-I inhibition via cleavage products; Y. pestis Topo-I cleavage product accumulation, plate reader; activity, % at 10 µM; actives 0.064% (n = 360,000); AID 504884; in the data active = activity above about 50%, passing the limit was not always enough
TcdB GH inh – TcdB glycohydrolase inhibition; P18177; TcdB glycohydrolase enzymatic assay, plate reader; inhibition, % at 9.99 µM; actives 0.24% (n = 350,000); in the data active = inhibition above about 10%
GDH-TPI counter – counter-screen for M. tuberculosis FBA inhibitors: GDH-TPI coupled enzymes. GDH-TPI coupled enzyme counterscreen, NADH absorbance. inhibition, % at 4.8 µM. actives 1.2% (n = 360,000); in the data active = inhibition above about 30%;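 also: 0% = DMSO wells and 100% = wells lacking the enzyme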
PrPC TRFRET – cell surface PrPC inhibition, primary TR-FRET screen; actives 0.43% (n = 370,000); TR-FRET read-out; inhibition, % at 13.8 µM; P04156; AID 720596; in the data active = inhibition above about 24%; also: 0% = median of the test wells and 100% = reference compound wells
Mtb FBA inh – inhibits M. tuberculosis FBA enzyme; P9WQA3; purified M. tuberculosis FBA, fluorescence read-out; inhibition, % at 1 µM; actives 2.3% (n = 360,000); AID 588726; in the data active = inhibition above about 27%;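 also: 0% = vehicle and 100% = reference inhibitor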
Target sequence (P9WQA3 whole entry, looked up): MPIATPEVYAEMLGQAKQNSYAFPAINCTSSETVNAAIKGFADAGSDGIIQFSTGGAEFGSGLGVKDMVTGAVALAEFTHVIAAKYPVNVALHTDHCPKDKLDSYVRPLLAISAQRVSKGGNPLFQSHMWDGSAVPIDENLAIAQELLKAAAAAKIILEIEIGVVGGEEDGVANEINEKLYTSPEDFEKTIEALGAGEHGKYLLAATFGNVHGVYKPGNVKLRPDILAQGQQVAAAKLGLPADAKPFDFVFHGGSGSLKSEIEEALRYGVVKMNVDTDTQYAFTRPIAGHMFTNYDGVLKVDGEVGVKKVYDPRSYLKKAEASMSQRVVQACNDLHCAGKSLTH
Active calls of the source: *; nt = no result shown; + = active, no number. Sampled rows, rich in hits. Any-hit rate of the full collection: about 3.2%.

SMILES | Y pestis TopoI | TcdB GH inh | GDH-TPI counter | PrPC TRFRET | Mtb FBA inh
CC(=O)Nc1cccc(NC(=O)CSc2nc(C3CC3)nc3ccccc23)c1 | 26 | 1 | 6 | 18 | -3
Cc1cc2c(cc1S(=O)(=O)NC1CCCCC1C)OCC(=O)N2 (stereo unspecified) | 6 | 1 | -6 | 1 | 1
CCOC(=O)N1CCC(NC(=S)Nc2ccc3nc(N4CCN(CC)CC4)cc(C)c3c2)CC1 | 18 | 2 | 35* | 3 | 13
Cn1c(=O)c2cc(NC(=O)Nc3cccnc3)ccc2n1Cc1cccc(C(F)(F)F)c1 | 27 | 1 | 5 | -1 | 114*
CN(C)C(=O)c1ccc(-c2ccc([C@@H]3[C@@H](CO)N4CCCCN(S(C)(=O)=O)C[C@H]34)cc2)cc1 | nt | -1 | nt | nt | nt
CC(C)CCn1c(N)c(S(=O)(=O)c2cccs2)c2nc3ccccc3nc21 | -1 | 0 | 12 | 7 | 116*
CNC(=O)C12CCC(C)(c3nc4cc(C)c(C)cc4nc31)C2(C)C (stereo unspecified) | -2 | nt | 16 | -1 | 3
CC(C)CC#Cc1ccc2c(c1)O[C@@H](CN(C)C(=O)Nc1ccccc1)[C@H](C)CN([C@H](C)CO)S2(=O)=O | nt | 0 | nt | nt | nt
COCCCn1c(=N)c(C(=O)NC2CCCCC2)cc2c(=O)n3ccccc3nc21 | -5 | nt | 12 | -44 | +
Cc1ccc(/C=N/NC(=S)NCCc2ccccc2)s1 | -2 | 4 | 7 | 6 | 0
COc1cc(/C=N/NC(=O)c2cc(-c3ccccc3)nc3ccccc23)ccc1O | -2 | 1 | 46* | 1 | 8
Cc1cc(=O)oc2cc(NS(=O)(=O)c3ccccc3)ccc12 | 6 | 0 | 37* | 0 | nt
COc1cc(OC)c(C(=O)C=Cc2ccc(OC)c(OC)c2)c(OC)c1 | 1 | 4 | 35* | 3 | 0
O=C(O)c1ccc(N/N=C2/CCCc3ccccc32)cc1 | 2 | -9 | 79* | 0 | 2
C[C@H](CO)N1C[C@H](C)[C@H](CN(C)S(=O)(=O)c2ccc(Cl)cc2)Oc2ccc(NC(=O)CCN3CCOCC3)cc2CC1=O | nt | 0 | nt | nt | nt
CC(C)C(=O)Nc1ccc(-c2nc3cccnc3o2)cc1 | 1 | nt | 35* | 6 | +
O=C1OC(c2ccc(Br)cc2)=N/C1=C\N1CC2CC(C1)c1cccc(=O)n1C2 (stereo unspecified) | 18 | 0 | 56* | -12 | -4
CC(C)CC#Cc1cnc2c(c1)C(=O)N([C@H](C)CO)C[C@H](C)[C@H](CN(C)C(=O)C1CCOCC1)O2 | nt | -3 | nt | nt | nt
CC(C)Cc1cc(C(=O)N2CCCC(CO)(Cc3ccc(F)cc3)C2)no1 (stereo unspecified) | 20 | 11* | 7 | 0 | 1
CO[C@H]1CC[C@@H]2CCOc3ccc(C#N)cc3C(=O)N(C)C[C@@H](OC)[C@H](C)C(=O)N(C)C[C@@H]1O2 | nt | 0 | nt | nt | nt
COc1cc(/C=N/NC(=O)c2cc(-c3ccccc3Cl)nc3ccccc23)cc(OC)c1O | -4 | -4 | 39* | -3 | -2
O=C(CCN1CCCCC1)NCC[C@H]1CC[C@H](NC(=O)c2ccc(F)cc2)[C@@H](CO)O1 | nt | 1 | nt | nt | nt
Cc1ccccc1-c1nc(P(=O)(c2ccccc2)c2ccccc2)c(N2CCOCC2)o1 | 53* | 2 | 1 | 9 | 4
CCc1ccc2c(c1)c(N=NC1=NC(=O)CS1)c(O)n2CC | 2 | nt | 31* | -23 | -8
Cc1ccc(/C=N/Nc2ccc3c(C(F)(F)F)cc(C(F)(F)F)nc3n2)cc1 | 4 | nt | -3 | nt | 0
SMILES | Y pestis TopoI | TcdB GH inh | GDH-TPI counter | PrPC TRFRET | Mtb FBA inh
Cc1cc(NCCOCCO)n2c(nc3ccccc32)c1C#N | -8 | 0 | 11 | 3 | +
Cc1ccc(C(=O)NC(=S)NNC(=O)CC#N)cc1 | -2 | 12* | 7 | -6 | -3
CCc1ccc(/C=N/NC(=O)c2ccccn2)cc1 | -3 | -1 | 5 | -8 | 0
COc1ccc2cc(C3=CC(=O)CCC3)ccc2c1 | 20 | 1 | 31* | -13 | 23
C[C@H](NC(=O)C[C@H]1C[C@@H]2c3cc(NC(=O)Cc4ccncc4)ccc3O[C@@H]2[C@@H](CO)O1)c1ccccc1 | nt | -1 | nt | nt | nt
COc1cc(/C=N/NC(=O)C2C3CCCCC32C)cc(Br)c1O (stereo unspecified) | -2 | nt | 51* | 2 | 14
c1ccc(CCNCc2cccnc2)cc1 | 4 | 0 | 3 | -7 | 0
CCCc1nc2sc(C(=O)OCC)c(N)c2c2c1COC(C)(C)C2 | -1 | nt | 17 | -6 | 8
C[C@@H]1CN([C@@H](C)CO)C(=O)c2cc(/C=C/c3ccccc3)cnc2O[C@@H]1CN(C)Cc1cncnc1 | nt | 2 | nt | nt | nt
Cc1ccc(NC(=O)CSc2nnc(CNC(=O)c3c(F)cccc3Cl)o2)cc1 | 7 | nt | 0 | 3 | 3
CC(C)(C)OC(=O)NCCCCCc1nnc(SCc2ccccc2)o1 | 57* | 1 | 6 | 5 | 1
CCOC(=O)c1sc(=S)n(C)c1NC(=O)c1ccccc1Cl | 1 | 0 | 40* | -8 | 0
CCCc1cc(=O)oc2cc(OCC(=O)NCC3CCC(C(=O)O)CC3)ccc12 (stereo unspecified) | -5 | 1 | 16 | 0 | 26
COc1c(/C=C2\SC(=Nc3ccccc3Cl)NC2=O)cccc1[N+](=O)[O-] | -6 | 0 | 14 | -9 | -2
CCOC(=O)COc1nc(-c2ccc(Cl)cc2)cc(-c2ccco2)c1C#N | 2 | -2 | -2 | 9 | -1
COc1cc2cc(Oc3ccc4ccc(=O)oc4c3)c(=O)oc2cc1OC1OC(COC(=O)CC(C)(O)CC(=O)O)C(O)C(O)C1O (stereo unspecified) | -2 | 1 | 32* | -5 | 26
COCCn1c(N)c(C(=O)OCc2ccccc2)c2nc3ccccc3nc21 | 15 | nt | 0 | -7 | +
CCCC#Cc1ccc([C@H]2[C@@H](C#N)N(S(=O)(=O)c3cccc(F)c3)[C@@H]2CO)cc1 | nt | 0 | nt | nt | nt
Cc1cc2oc(=O)cc(CN3CCN(C/C=C/c4ccccc4)CC3)c2cc1O | -1 | nt | 35* | -19 | -2
Cc1noc(C)c1S(=O)(=O)Nc1ccc2c(c1)C(=O)N([C@@H](C)CO)C[C@H](C)[C@H](CN(C)S(C)(=O)=O)O2 | nt | 0 | nt | nt | nt
Cc1ccc(-c2cnc(-c3ccncc3)o2)cc1 | 5 | nt | 19 | 1 | +
O=C(C[C@@H]1CC[C@@H]2[C@H](COC[C@@H](O)CN2Cc2ccc(C(F)(F)F)cc2)O1)NCCc1ccccc1 | nt | 0 | nt | nt | nt
CC1=CC=CN2C1=NC(=O)CC2(C)C(=O)N(CC(=O)NC1CCCC1)Cc1ccccc1 (stereo unspecified) | 8 | 6 | 10 | 5 | 152*
Nc1nc2nn(-c3ccccc3)nc2c(=O)[nH]1 | 2 | 2 | 14 | 4 | 199*
Nc1c(S(=O)(=O)c2cccs2)c2nc3ccccc3nc2n1CC1CCCO1 (stereo unspecified) | 2 | 1 | 23 | nt | 170*
Cc1noc(C)c1NC(=O)Nc1ccc2c(c1)C(=O)N([C@@H](C)CO)C[C@H](C)[C@@H](CN(C)S(=O)(=O)c1ccc(F)cc1)O2 | nt | -1 | nt | nt | nt
CCOCCCn1c(=NC(=O)c2cccnc2)c(C(=O)OCC)cc2c(=O)n3ccccc3nc21 | -6 | 0 | 12 | -42 | 145*
COc1cccc(/C=C/C(=O)OCC(=O)c2ccc[nH]2)c1 | 6 | -1 | 3 | 9 | 22
CCC(CC)c1nn2c(N)c(/C=C3\C=Nc4ccccc43)c(=O)nc2s1 | 14 | 0 | 19 | 8 | +

High-throughput results (PubChem BioAssay)
